Results filed as inconclusive are left out. The source made the active and inactive calls. Rule for the calls, unless noted: active = hit-call score of the fitted dose curve at least 0.9, where 1 is the maximum; inactive = score below 0.9.
Tests used:
[1] = ACEA_ER_80hr: ACEA Biosciences xCELLigence Real-Time Cell Analysis on Estrogen Receptor Agonism for Proliferation (AID 2282667; active = hit-call score of the fitted dose curve at least 0.9, where 1 is the maximum); conditions: T47D proliferation, impedance (xCELLigence), 80 h
In short: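 Estrogen-driven proliferation is captured as electrode impedance in T47D cells 80 h after compound addition. Test articles ran at 8 concentrations, 1:4 dilutions from 100 uM final, in two replicate plates.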

[2] = ATG_CRE_CIS: Attagene CIS-FACTORIAL HepG2 Assay for human cAMP Responsive Element (CRE) binding protein 3 (AID 2282926); conditions: HepG2 CRE cis-reporter, Attagene multiplexed mRNA; actives raise or lower the signal
In short: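 Transfected HepG2 were treated for 24 hours, then RNA was extracted and reporter cDNA amplified with sequence-specific primers. Labelled fragments were separated by capillary electrophoresis, and the CRE signal was fitted bidirectionally with DMSO as baseline.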

[3] = molecular target: CCAAT/enhancer-binding protein beta (Homo sapiens) (UniProt P17676); assay: ATG_C_EBP_CIS: Attagene CIS-FACTORIAL HepG2 Assay for human CCAAT/Enhancer Binding Protein (C/EBP) beta (AID 2282927); conditions: HepG2 Attagene cis-factorial transcription factor reporter; actives raise or lower the signal
Chain of CCAAT/enhancer-binding protein beta (Homo sapiens) (P17676 whole entry, looked up): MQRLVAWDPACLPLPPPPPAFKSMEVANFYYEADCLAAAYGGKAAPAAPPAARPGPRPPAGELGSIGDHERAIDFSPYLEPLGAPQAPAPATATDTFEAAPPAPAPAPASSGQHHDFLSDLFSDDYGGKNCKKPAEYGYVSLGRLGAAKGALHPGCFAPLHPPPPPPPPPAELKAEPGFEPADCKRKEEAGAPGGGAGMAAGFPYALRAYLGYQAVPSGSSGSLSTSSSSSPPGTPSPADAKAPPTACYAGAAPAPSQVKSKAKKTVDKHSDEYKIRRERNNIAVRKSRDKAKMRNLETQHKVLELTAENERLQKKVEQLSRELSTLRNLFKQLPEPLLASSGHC
In short: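 Changes in reporter mRNA, rather than exogenous chimeric receptor activity, reflect native C/EBP signalling in transfected HepG2 cells dosed for 24 h; transcripts are detected by RT-PCR and capillary electrophoresis.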

[4] = ATG_CMV_CIS: Attagene CIS-FACTORIAL HepG2 Assay for human CMV (Internal Marker) (AID 2282928); conditions: HepG2 CMV promoter reporter, transcription factor profiling; actives raise or lower the signal;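 note: endpoint acts as a background internal control marker rather than a target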
In short: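 After transient transfection of HepG2 with reporter transcription units driven by cis-regulatory promoters, cells receive test chemical for 24 h. Labeled reporter amplicons, digested with HpaI, are sized and quantified by capillary electrophoresis against DMSO.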

[5] = ATG_DR4_LXR_CIS: Attagene CIS-FACTORIAL HepG2 Assay for human Liver X Receptor (LXR), DR4 submotif (AID 2282929); conditions: HepG2 Attagene DR4 cis-reporter, mRNA transcription; actives raise or lower the signal
In short: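 HepG2 cells transiently transfected with cis-promoter-driven multiplexed reporter units (DR4 element) were dosed for 24 h. Reporter mRNA was quantified by RT-PCR, fluorescent primer extension, HpaI digestion and capillary electrophoresis; bidirectional fitting versus DMSO baseline.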

[6] = molecular target: Aryl hydrocarbon receptor (Homo sapiens) (UniProt P35869); assay: ATG_Ahr_CIS: Attagene CIS-FACTORIAL HepG2 Assay for human Aryl Hydrocarbon Receptor (Ahr) (AID 2282930); conditions: HepG2 AhR cis-factorial reporter transcription; actives raise or lower the signal
Chain of Aryl hydrocarbon receptor (Homo sapiens) (P35869 whole entry, looked up): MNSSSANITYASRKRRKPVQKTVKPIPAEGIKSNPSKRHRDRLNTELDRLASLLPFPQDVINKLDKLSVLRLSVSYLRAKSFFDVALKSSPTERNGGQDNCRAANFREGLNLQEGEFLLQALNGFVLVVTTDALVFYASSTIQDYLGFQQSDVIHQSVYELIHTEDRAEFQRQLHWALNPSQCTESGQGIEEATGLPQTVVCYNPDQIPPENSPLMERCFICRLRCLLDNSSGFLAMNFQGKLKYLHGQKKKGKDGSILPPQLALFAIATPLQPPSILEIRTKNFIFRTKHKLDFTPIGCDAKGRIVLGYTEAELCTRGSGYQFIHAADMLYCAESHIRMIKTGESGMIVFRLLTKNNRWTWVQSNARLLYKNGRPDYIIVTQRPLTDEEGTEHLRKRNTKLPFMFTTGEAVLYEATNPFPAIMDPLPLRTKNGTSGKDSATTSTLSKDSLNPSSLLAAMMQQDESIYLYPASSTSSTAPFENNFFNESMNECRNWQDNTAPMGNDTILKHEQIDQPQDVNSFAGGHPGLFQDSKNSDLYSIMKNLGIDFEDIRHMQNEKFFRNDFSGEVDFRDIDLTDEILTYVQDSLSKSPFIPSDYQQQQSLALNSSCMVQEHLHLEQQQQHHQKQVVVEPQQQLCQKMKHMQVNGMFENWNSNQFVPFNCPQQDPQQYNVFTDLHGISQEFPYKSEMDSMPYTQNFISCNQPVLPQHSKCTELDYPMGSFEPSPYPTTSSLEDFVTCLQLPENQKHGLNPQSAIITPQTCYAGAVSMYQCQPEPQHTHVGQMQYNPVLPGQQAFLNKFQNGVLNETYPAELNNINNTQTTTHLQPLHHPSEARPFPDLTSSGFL
In short: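 HepG2, transient MRTU (cis) transfection, 24 h exposure. RNA → cDNA → PCR → 6-FAM primer extension → HpaI 2 h 37 C → CE. Fit: bidirectional, DMSO baseline.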

[7] = ATG_AP_1_CIS: Attagene CIS-FACTORIAL HepG2 Assay for human Activator Protein 1 (AP-1) (AID 2282931); conditions: HepG2 Attagene cis-factorial AP-1 reporter mRNA; actives raise or lower the signal
In short: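 HepG2 cells transiently transfected with cis-element-driven multiplex reporter units; 24 h compound exposure. Reporter mRNA quantified by RT-PCR, FAM-labelled fragments resolved by capillary electrophoresis; bidirectional fit versus DMSO baseline.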

[8] = ATG_AP_2_CIS: Attagene CIS-FACTORIAL HepG2 Assay for human Activator Protein 2 (AP-2) (AID 2282932); conditions: HepG2 AP-2 cis-reporter, Attagene transcription factor profiling; actives raise or lower the signal
In short: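 HepG2, transient MRTU transfection, cis-regulated reporters; 24 h compound exposure; RNA isolated, RT-PCR, 6-FAM labelling, HpaI digest, CE fluorescence. DMSO = negative control/baseline, bidirectional fit.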

[9] = ATG_BRE_CIS: Attagene CIS-FACTORIAL HepG2 Assay for human Bone Morphogenetic Protein (BMP) Response Element (BRE) (AID 2282933); conditions: HepG2 BMP response element reporter, Attagene transcription factor profiling; actives raise or lower the signal
In short: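 Endogenous transcription factor activity read in transiently transfected HepG2 cells after 24 h chemical exposure. Bidirectional curve fitting against DMSO; readout is reporter transcript level by RT-PCR with capillary electrophoresis of labelled products.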

[10] = molecular target: Transcription factor E2F1 (Homo sapiens) (UniProt Q01094); assay: ATG_E2F_CIS: Attagene CIS-FACTORIAL HepG2 Assay for human E2F Transcription Factor 1 (AID 2282935); conditions: HepG2 Attagene cis-reporter, E2F reporter RNA transcripts; actives raise or lower the signal
Chain of Transcription factor E2F1 (Homo sapiens) (Q01094 whole entry, looked up): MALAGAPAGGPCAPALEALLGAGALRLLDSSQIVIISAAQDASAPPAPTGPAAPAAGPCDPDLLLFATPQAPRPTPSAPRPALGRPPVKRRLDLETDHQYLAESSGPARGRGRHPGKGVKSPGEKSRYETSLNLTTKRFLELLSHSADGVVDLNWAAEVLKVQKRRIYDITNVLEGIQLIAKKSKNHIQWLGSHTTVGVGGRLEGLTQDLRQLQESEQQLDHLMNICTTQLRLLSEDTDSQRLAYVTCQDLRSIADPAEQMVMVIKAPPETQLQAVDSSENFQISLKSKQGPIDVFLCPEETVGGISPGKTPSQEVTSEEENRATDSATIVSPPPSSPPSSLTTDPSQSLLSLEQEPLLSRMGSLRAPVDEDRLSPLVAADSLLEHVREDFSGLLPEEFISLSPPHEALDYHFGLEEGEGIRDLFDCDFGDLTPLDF
In short: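 Cis-element reporter mRNA induction in transiently transfected HepG2, 24 h exposure. Activity fitted in both directions relative to DMSO negative control.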

[11] = ATG_E_Box_CIS: Attagene CIS-FACTORIAL HepG2 Assay for human Enhancer Box (E-box) (AID 2282936); conditions: HepG2 E-box cis-reporter transcription, actives raise or lower the signal
In short: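 Cells: HepG2 (human liver), transient MRTU transfection. Exposure 24 h. RNA → oligo(dT) RT → PCR → 6-FAM label → HpaI → CE. Activity fitted both directions relative to DMSO.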

[12] = ATG_M_61_CIS: Attagene CIS-FACTORIAL HepG2 Assay for M61 Transcription Factor (Internal Marker) (AID 2282937); conditions: HepG2 Attagene CIS-FACTORIAL M61 internal marker reporter; actives raise or lower the signal
In short: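 HepG2 cells transiently transfected with cis-element-driven multiple reporter transcription units, dosed for 24 h. Reporter mRNA measured by RT-PCR, 6-FAM primer-extension labelling, HpaI digestion and capillary electrophoresis; bidirectional fit versus DMSO baseline.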

[13] = ATG_EGR_CIS: Attagene CIS-FACTORIAL HepG2 Assay for human Early Growth Response 1 (EGR1) (AID 2282938); conditions: HepG2 Attagene CIS-FACTORIAL EGR reporter mRNA; actives raise or lower the signal
In short: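 HepG2 cells transiently transfected with cis-promoter-driven multiplexed reporter transcription units; reporter mRNA measured 24 h after compound dosing by RT-PCR, 6-FAM primer extension, HpaI digestion and capillary electrophoresis. Bidirectional fit versus DMSO baseline.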

[14] = ATG_M_19_CIS: Attagene CIS-FACTORIAL HepG2 Assay for M19 Transcription Factor (Internal Marker) (AID 2282939); conditions: HepG2 Attagene CIS-FACTORIAL M19 internal marker reporter; actives raise or lower the signal
In short: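 Internal marker readout, fitted in both directions against DMSO, from HepG2 cells carrying transfected cis-element reporter constructs; RT-PCR and capillary electrophoresis of reporter mRNA after 24 h exposure.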

[15] = ATG_ERE_CIS: Attagene CIS-FACTORIAL HepG2 Assay for Estrogen Response Element (ERE) (AID 2282940); conditions: HepG2 ERE cis-reporter, Attagene RNA transcript; actives raise or lower the signal
In short: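 After 24 h compound treatment, RNA from transfected HepG2 cells was reverse-transcribed, reporter cDNA PCR-amplified, FAM-labelled, HpaI-cut and resolved by capillary electrophoresis. ERE-driven cis reporter transcripts reflect endogenous factors; gain or loss scored against DMSO.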

[16] = ATG_Ets_CIS: Attagene CIS-FACTORIAL HepG2 Assay for human Erythroblast Transformation Specific (ETS) (AID 2282941); conditions: HepG2 ETS cis-reporter transcription, actives raise or lower the signal
In short: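 Human HepG2 hepatoma cells were transiently transfected with promoter-driven reporter constructs and treated for 24 hours. Reporter transcripts were quantified by RT-PCR with fluorescent primer extension; bidirectional curve fitting used DMSO as reference.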

[17] = molecular target: Hepatocyte nuclear factor 3-beta (Homo sapiens) (UniProt Q9Y261); assay: ATG_FoxA2_CIS: Attagene CIS-FACTORIAL HepG2 Assay for human Forkhead box A2 (FOXA2) (AID 2282942); conditions: HepG2 cis-reporter transcription factor activity, 24 h; actives raise or lower the signal
Chain of Hepatocyte nuclear factor 3-beta (Homo sapiens) (Q9Y261 whole entry, looked up): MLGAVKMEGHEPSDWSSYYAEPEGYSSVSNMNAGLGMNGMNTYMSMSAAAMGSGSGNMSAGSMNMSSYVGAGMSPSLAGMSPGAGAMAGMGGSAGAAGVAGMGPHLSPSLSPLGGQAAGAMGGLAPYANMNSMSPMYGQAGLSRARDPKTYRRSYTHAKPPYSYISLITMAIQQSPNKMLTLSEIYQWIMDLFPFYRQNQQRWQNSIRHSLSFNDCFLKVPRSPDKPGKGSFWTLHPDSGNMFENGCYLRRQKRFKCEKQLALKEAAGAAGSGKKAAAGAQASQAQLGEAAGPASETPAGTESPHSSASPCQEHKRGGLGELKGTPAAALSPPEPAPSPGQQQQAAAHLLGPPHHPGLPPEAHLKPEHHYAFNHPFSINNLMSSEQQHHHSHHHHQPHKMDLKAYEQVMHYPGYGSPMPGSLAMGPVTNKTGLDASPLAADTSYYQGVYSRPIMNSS
In short: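 HepG2 cells transiently transfected with multiple cis-regulated reporter transcription units, dosed for 24 h. Reporter mRNA measured by RT-PCR, 6-FAM labelling, HpaI digestion and capillary electrophoresis; bidirectional fitting against DMSO baseline.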

[18] = ATG_FoxO_CIS: Attagene CIS-FACTORIAL HepG2 Assay for human Forkhead box O (FoxO) (AID 2282943); conditions: HepG2 Attagene cis-reporter, FoxO element, mRNA; actives raise or lower the signal
In short: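 Human hepatoma HepG2 cells carry transiently introduced reporter transcription units controlled by cis promoter elements. Chemical treatment lasted 24 h, and mRNA signal was compared with DMSO.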

[19] = ATG_GATA_CIS: Attagene CIS-FACTORIAL HepG2 Assay for human GATA Binding Protein (AID 2282944); conditions: HepG2 GATA cis-element reporter, Attagene multiplex mRNA; actives raise or lower the signal
In short: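 Reporter transcripts from a GATA cis-regulated unit, among multiplexed reporters in transfected HepG2 cells, were measured by RT-PCR with capillary electrophoresis after 24 h dosing. Induction or loss scored relative to DMSO.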

[20] = molecular target: Retinoic acid receptor alpha (Homo sapiens) (UniProt P10276); assay: ATG_DR5_RAR_CIS: Attagene CIS-FACTORIAL HepG2 Assay for human Retinoic Acid Receptor Alpha (RARE), DR5 submotif (AID 2282934); conditions: HepG2 Attagene cis-factorial RARE DR5 reporter, mRNA; actives raise or lower the signal
Chain of Retinoic acid receptor alpha (Homo sapiens) (P10276 whole entry, looked up): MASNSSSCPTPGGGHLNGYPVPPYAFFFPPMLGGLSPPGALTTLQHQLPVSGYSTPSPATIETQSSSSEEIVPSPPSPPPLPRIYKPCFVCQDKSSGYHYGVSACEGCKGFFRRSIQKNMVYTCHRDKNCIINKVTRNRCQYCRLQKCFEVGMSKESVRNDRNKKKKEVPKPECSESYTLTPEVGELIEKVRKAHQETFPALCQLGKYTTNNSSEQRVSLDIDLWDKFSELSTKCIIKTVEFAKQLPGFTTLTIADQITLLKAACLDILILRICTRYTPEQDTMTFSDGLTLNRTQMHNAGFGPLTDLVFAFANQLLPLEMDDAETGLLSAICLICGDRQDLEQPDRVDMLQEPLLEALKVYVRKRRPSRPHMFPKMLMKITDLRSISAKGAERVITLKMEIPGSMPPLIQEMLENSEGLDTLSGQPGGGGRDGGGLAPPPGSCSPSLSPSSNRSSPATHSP
In short: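 HepG2, transient cis-reporter transfection, 24 h exposure. mRNA readout: RT-PCR, FAM label, HpaI cut, capillary electrophoresis. DMSO baseline, gain/loss fitting.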

Measured: AC50

CC1C(C)(C)C2=C(C(=O)CCC2)C1(C)C (centres undefined)
active: [15] 26.6 µM
not listed: [20]
inactive: all other assays above

CCCCC(CC)COS(=O)(=O)O (centres undefined)
not listed: [10]
inactive: all other assays above

CC(C)CO
not listed: [10] | [19]
inactive: all other assays above

CCCCCCCCCCCCCCCCCCOS(=O)(=O)O
active: [1] 10.5 µM | [4] 11.1 µM | [7] 20.3 µM | [8] 57.3 µM | [12] 54.7 µM | [14] 52.5 µM | [15] 26.8 µM | [17] 56.7 µM
not listed: [10]
inactive: all other assays above

CCCCCCCCCCCCc1ccc(O)cc1
active: [1] 0.35 µM | [15] 0.146 µM
not listed: [10] | [19]
inactive: all other assays above

Cc1cc(=O)[nH]c(=O)[nH]1
not listed: [10]
inactive: all other assays above

C=C[C@@]1(C)CC(=O)[C@]2(O)[C@@]3(C)[C@@H](O)CCC(C)(C)[C@@H]3[C@H](O)[C@H](OC(C)=O)[C@@]2(C)O1
active: [1] 2.59 µM | [2] 3.45 µM | [4] 0.476 µM | [5] 0.51 µM | [15] 0.895 µM
not listed: [18] | [20]
inactive: all other assays above

CCOC(=O)OC(=O)OCC
not listed: [7]
inactive: all other assays above
